The values that follow are results of earlier work, collected in PubChem BioAssay AID977611.

Hit rate of the full screen: of about 3,900 compounds, about 3,900 (100%) were called active. Cut-off not given; nearly all actives show Kd up to about 4200 µM. So high a share suggests a set chosen from earlier hits. The list shows a part of the results. Where a SMILES comes first, the peptide text is derived from it. Non-standard residues stand in square brackets, D forms with d. Square brackets hold non-standard residues; d marks the D form. Residues, ends and D or L forms follow the SMILES beside them. Peptide text beside a SMILES is read from it. [ ]: non-standard residue; d: D form. ξ: configuration not given here. *: point of attachment. X1 = O=C(O)c1cc(NC(=S)*)ccc1-c1c2ccc(=O)cc-2oc2cc(O)ccc12; Phe(3,4-Cl2) = N[C@@H](Cc1ccc(Cl)c(Cl)c1)C(=O)O; Orn(CH(NH2)2) = NC(N)NCCC[C@H](N)C(=O)O; ΔPro = O=C(O)[C@@H]1C=CCN1; Nva = CCC[C@H](N)C(=O)O; ξE = NC(CCC(=O)O)C(=O)O; Abu = CC[C@H](N)C(=O)O; Ahx = NCCCCCC(=O)O

Broadly, the Kd is the concentration at which binding is half-saturated.

This data set in a line: PubChem AID 977611. As to conditions: PDB protein-ligand complexes, literature Kd.

`CN(C)S(=O)(=O)c1ccsc1`: the Kd was 3200 µM (active) (protein: Pantothenate synthetase (T2A, E77G mutation), PDB entry 4efk) and 1700 µM (active) (protein: Pantothenate synthetase (T2A, E77G mutation), PDB entry 4g5y).

For the compound `CC1(C)NC(N)NC(N)N1c1ccc(Cl)cc1` (stereo not given), for the setting “protein: Dihydrofolate reductase, PDB entry 4kne”, the dissociation constant (Kd) was 1.26 µM (active).

As to `CC(=O)NCCCCNc1ncnc2c1ncn2[C@@H]1O[C@H](CN(CCCNC(=O)Nc2ccc(C(C)(C)C)cc2)C(C)C)[C@@H](O)[C@H]1O`, the Kd (protein: Histone-lysine N-methyltransferase, H3 lysine-79 specific DOT1L, PDB entry 4wvl) was 0.131 µM (active). As for `CCCCC/C=C\C\C=C/C=C/C=C/C[C@@H](O)CCCC(=O)O`, for the setting “protein: Tablysin 15, PDB entry 3u3u”, the Kd was 0.133 µM (active).

As for `CC(C)C[C@H](NC(=O)[C@H](CC(=O)O)NC(=O)[C@H](CO)NC(=O)[C@H](Cc1ccccc1)NC(=O)[C@@H](NC(=O)[C@@H](N)CCC(=O)O)[C@@H](C)O)C(=O)N[C@@H](Cc1c[nH]c2ccccc12)C(=O)N[C@@H](CCCCN)C(=O)N[C@@H](CC(C)C)C(=O)N[C@@H](CC(C)C)C(=O)N1CCC[C@H]1C(=O)O`, the Kd was 1.9 µM (active) (protein: E3 ubiquitin-protein ligase Mdm2 (E69A, K70A mutation), PDB entry 4hfz) and 2.4 µM (active) (protein: human-mimic Mdm4 protein, PDB entry 2z5t).

For `C[C@H](N)C(=O)N[C@@H](CO)C(=O)N[C@@H](CCCN=C(N)N)C(=O)N[C@@H](Cc1c[nH]c2ccccc12)C(=O)N[C@@H](CC(=O)O)C(=O)N[C@@H](CCC(=O)O)C(=O)N[C@H](C(=O)N1CCC[C@H]1C(=O)O)[C@@H](C)O` (H-ASRWDETP-OH), where the note is “protein: RNA-binding protein 39 CAPER-alpha, PDB entry 4oz1”, the Kd was 2.4 µM (active).

Take `C[C@H](NC(=O)[C@H](CCCNC(N)N)NC(=O)[C@@H](N)CCCCN)C(=O)N[C@@H](CO)C(=O)N[C@@H](CCCNC(N)N)C(=O)N[C@@H](Cc1c[nH]c2ccccc12)C(=O)N[C@@H](CC(=O)O)C(=O)N[C@@H](CCC(=O)O)C(=O)N[C@H](C(=O)N1CCC[C@H]1C(=O)O)[C@@H](C)O` (H-K[Orn(CH(NH2)2)]AS[Orn(CH(NH2)2)]WDETP-OH): the Kd (protein: Splicing factor 45(SPF45-UHM), PDB entry 2peh) is 1.1 µM (active). In the case of `CC[C@H](N)C(=O)N[C@H](C(=O)N[C@@H](Cc1ccccc1)C(=O)N[C@@H](CO)C(=O)N[C@@H](CC(=O)O)C(=O)N[C@@H](CC(C)C)C(=O)N[C@@H](Cc1c[nH]c2ccccc12)C(=O)N[C@@H](CCCCN)C(=O)N[C@@H](CC(C)C)C(=O)N[C@@H](CC(C)C)C(=O)N1CCC[C@H]1C(=O)O)[C@@H](C)O` (H-[Abu]TFSDLWKLLP-OH), the Kd (protein: native Mdm4 protein, PDB entry 2z5s) is 2.2 µM (active). `CC[C@H](C)[C@H](NC(=O)[C@H](CCC(=O)O)NC(=O)[C@H](CO)NC(=O)[C@@H](N)CCCNC(N)N)C(=O)N[C@H](C(=O)N[C@@H](CO)C(=O)N[C@H](C(=O)N[C@@H](C)C(=O)N1CC=C[C@H]1C(=O)N[C@@H](CO)C(=O)N[C@@H](CO)C(=O)N[C@@H](Cc1c[nH]c2ccccc12)C(=O)N[C@H](C(=O)N[C@H](C(=O)N1CCC[C@H]1C(=O)NCC(=O)N1CCC[C@H]1C(=O)O)C(C)C)C(C)C)[C@@H](C)O)[C@@H](C)CC` (H-[Orn(CH(NH2)2)]SEIISTA[ΔPro]SSWVVPGP-OH): the Kd (protein: B-cell lymphoma 6 protein, PDB entry 3bim) was 1.32 µM (active). As for `CCC[C@H](NC(=O)[C@H](Cc1c[nH]c2ccccc12)NC(=O)[C@H](CC(C)C)NC(=O)[C@H](CC(=O)O)NC(=O)[C@H](CO)NC(=O)[C@H](Cc1ccccc1)NC(=O)[C@@H](NC(=O)C(N)CCC(=O)O)[C@@H](C)O)C(=O)N[C@@H](CC(C)C)C(=O)N[C@@H](CC(C)C)C(=O)N1CCC[C@H]1C(=O)N[C@@H](CCC(=O)O)C(=O)O` (stereo not given in full) (H-[ξE]TFSDLW[Nva]LLPE-OH), the Kd (protein: Mdm4 protein, PDB entry 3dab) was 0.21 µM (active). As for `NCc1cccc2c1OCCCO2`, the Kd (protein: CATIONIC TRYPSIN, PDB entry 4ab8) is 136 µM (active). Turning to `COc1ccc2cccc(-n3cc(NC(N)=O)c(C(N)=O)n3)c2c1`, the Kd (protein: Tyrosine-protein kinase ITK/TSK kinase domain, PDB entry 4m0z) was 6.4 µM (active). On to `NC(=O)Nc1cn(-c2cccc3ccccc23)nc1C(N)=O`, for which the equilibrium dissociation constant (Kd) (protein: Tyrosine-protein kinase ITK/TSK kinase domain, PDB entry 4m0y) was 0.35 µM (active). As for `CCOc1ccc2cccc(-n3cc(NC(N)=O)c(C(N)=O)n3)c2c1`, the dissociation constant (Kd) (protein: Tyrosine-protein kinase ITK/TSK kinase domain, PDB entry 4m12) is 0.9 µM (active). Take `CCCOc1ccc2cccc(-n3cc(NC(N)=O)c(C(N)=O)n3)c2c1`: for the setting “protein: Tyrosine-protein kinase ITK/TSK kinase domain, PDB entry 4m13”, the Kd was 0.2 µM (active).

As to `CC(C)Oc1ccc2cccc(-n3cc(NC(N)=O)c(C(N)=O)n3)c2c1`, the Kd (protein: Tyrosine-protein kinase ITK/TSK kinase domain, PDB entry 4m14) was 0.2 µM (active). `CC(C)C[C@H](NC(=O)[C@H](CCCCN)NC(=O)[C@H](CCCNC(N)N)NC(=O)[C@H](C)N)C(=O)N[C@@H](CC(=O)O)C(=O)O` (H-A[Orn(CH(NH2)2)]KLD-OH): the Kd (protein: Coatomer subunit beta', PDB entry 4j84) is 20.4 µM (active).

H-AAKKLV-OH: the Kd (protein: Coatomer subunit beta', PDB entry 4j73) was 27.7 µM (active). For the compound `CC(C)C[C@H](NC(=O)[C@H](C)N)C(=O)N[C@@H](CCCCN)C(=O)N[C@@H](CCCNC(N)N)C(=O)N[C@@H](CCCNC(N)N)C(=O)N[C@@H](CC(N)=O)C(=O)N[C@H](C(=O)O)C(C)C` (HELM PEPTIDE1{A.L.K.[NC(N)NCCC[C@H](N[*:1])C(=O)[*:2]].[NC(N)NCCC[C@H](N[*:1])C(=O)[*:2]].N.V}$$$$V2.0), the Kd (protein: Importin-?, PDB entry 1iq1) was 0.035 µM (active). For `S=CNc1ccc2oc(C3=NCCN3)cc2c1`, the Kd runs as follows: (protein: Chitinase A, PDB entry 3ary) 1 µM (active); (protein: Chitinase A, PDB entry 3arz) 1 µM (active). With `CN(C)CCOc1ccc(-c2nc(-c3ccc4c(c3)CC/C4=N/O)c(-c3ccncc3)[nH]2)cc1`, where the note is “protein: B-Raf kinase domain, PDB entry 2fb8”, the Kd was 0.00016 µM (active). For `O=S(=O)(c1ccc(O)cc1O)n1cc2ccccc2c1`, where the note is “PDB entry 4mpc”, the Kd is 0.711 µM (active).

`O=S(=O)(c1ccc(O)cc1O)n1cc2cc(O)cc(O)c2c1`: the Kd (PDB entry 4mpn) was 0.239 µM (active). Take `O=C(c1ccc(O)cc1O)n1cc2ccccc2c1`: the Kd (PDB entry 4mp7) is 1.83 µM (active). For the compound `CSCC[C@H](NC(=O)[C@H](CC(C)C)NC(=O)[C@H](Cc1ccccc1)NC(=O)[C@H](CC(=O)O)NC(=O)[C@H](Cc1ccc(O)cc1)NC(=O)[C@H](Cc1c[nH]c2ccccc12)NC(=O)[C@@H](NC(=O)[C@@H](NC(=O)[C@H](CCCNC(N)N)NC(=O)[C@@H](N)CO)C(C)C)[C@@H](C)O)C(=O)N[C@@H](CCC(=O)O)C(=O)N[C@@H](CC(=O)O)C(=O)O` (H-S[Orn(CH(NH2)2)]VTWYDFLMED-OH), the Kd (protein: Guanine nucleotide-binding protein G, PDB entry 1y3a) is 3.9 µM (active). As for `CC(C)C[C@H](NC(=O)[C@H](C)NC(=O)[C@H](Cc1ccc(Cl)c(Cl)c1)NC(=O)[C@H](Cc1c[nH]c2ccccc12)NC(=O)[C@H](CCC(=O)O)NC(=O)[C@H](CCC(=O)O)NC(=O)[C@H](CC(C)C)NC(=O)[C@H](CC(=O)O)NC(=O)[C@H](CC(=O)O)NC(=O)[C@H](C)NC(=O)[C@@H](NC(=O)[C@H](Cc1ccccc1)NC(=O)[C@H](CC(=O)O)NC(=O)CCCCCNC(=S)Nc1ccc(-c2c3ccc(=O)cc-3oc3cc(O)ccc23)c(C(=O)O)c1)[C@@H](C)O)C(N)=O` ({X1-Ahx}-DFTADDLEEW[Phe(3,4-Cl2)]AL-NH2), the Kd (protein: Replication protein A 70 kDa DNA-binding subunit, PDB entry 4nb3) was 0.022 µM (active).

Regarding `CC(C)C[C@H](NC(=O)[C@H](CCC(=O)O)NC(=O)[C@H](CO)NC(=O)[C@H](CC(=O)O)NC(=O)[C@H](CO)NC(=O)[C@H](CC(=O)O)NC(=O)[C@H](CCC(=O)O)NC(=O)[C@H](CCC(N)=O)NC(=O)[C@H](CO)NC(=O)CN)C(=O)N[C@@H](CCC(=O)O)C(=O)N[C@@H](CCC(N)=O)C(=O)N[C@@H](Cc1ccc(O)cc1)C(=O)N[C@@H](Cc1ccccc1)C(=O)N[C@H](C(=O)N[C@@H](C)C(=O)N[C@@H](CCCNC(N)N)C(=O)N[C@@H](Cc1c[nH]c2ccccc12)C(=O)O)[C@@H](C)O` (H-GSQEDSDSELEQYFTA[Orn(CH(NH2)2)]W-OH), the Kd (protein: DAXX N-Terminal Helical Bundle Domain (55-144), PDB entry 2kzu) was 60 µM (active).
